This passage reports growth results from PubChem BioAssay (NCI).

SMILES strings stand for the structures. About 83,000 compounds went through this panel and 20% of them were active in at least one assay; those are over-represented in the sample as a whole.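 Note: values are percent growth. 100 is the growth of untreated cells, values between 100 and 0 indicate rising inhibition; between -100 and 0 indicates cell death.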 Values without a mark were called inactive. The source made the active and inactive calls. The calls were made as follows: active = growth percent below 10; inactive = the rest.

Test systems include SR leukemia; RPMI-8226 leukemia; OVCAR-8 ovarian; OVCAR-5 ovarian; OVCAR-4 ovarian; SK-OV-3 ovarian; IGROV1 ovarian; OVCAR-3 ovarian; HS 578T breast; NCI/ADR-RES ovarian.
Common to all, as to assay: NCI-60 one-dose screen, 48 h (100 = growth as untreated, 0 = no growth, -100 = all killed)
Holding throughout (conditions): 10 µM unless noted

Turning to `COc1ccc(/C=C/C(=O)c2ccc(Nc3ncnc4ccccc34)cc2)cc1OC`, the growth in the test with SR leukemia was 16.7%; in the test on RPMI-8226 leukemia, -11.4% (active); in the test on OVCAR-8 ovarian it was 65%; in the test on OVCAR-5 ovarian, 103%; with OVCAR-4 ovarian it was 85.5%; in the test with SK-OV-3 ovarian, 102%. For the same compound, the growth was 76.3% in the test on IGROV1 ovarian, 74.9% in the test on OVCAR-3 ovarian, 110% in the test with HS 578T breast and 78.1% with NCI/ADR-RES ovarian.

For the compound `O=C(Nc1nc(-c2ccccc2Cl)cs1)c1cc(-c2ccccc2)nc2ccc(Cl)cc12`, the growth in the test with SR leukemia is 21.9%; with RPMI-8226 leukemia it was 21.4%; in the test with OVCAR-8 ovarian, 19.2%; in the test with OVCAR-5 ovarian, 93.2%; in the test with OVCAR-4 ovarian, 76%; with SK-OV-3 ovarian it was 95.5%. The growth was 59.7% with IGROV1 ovarian, 28.1% in the test on OVCAR-3 ovarian, 76.4% in the test with HS 578T breast and 16.5% with NCI/ADR-RES ovarian.

On to `CCCCCCCCOc1ccc(/C=N/Nc2cc(C)nc3ccc(Cl)cc23)cc1`, for which the growth in the test with SR leukemia is -23.3% (active); in the test on RPMI-8226 leukemia, -3.13% (active); in the test on OVCAR-8 ovarian, -34.3% (active); in the test on OVCAR-5 ovarian it was 27.1%; in the test with OVCAR-4 ovarian it was -69.7% (active); in the test with SK-OV-3 ovarian, 90.3%. Further, the growth in the test on IGROV1 ovarian was -84.6% (active); with OVCAR-3 ovarian, -93.1% (active); with HS 578T breast, 46.9%; with NCI/ADR-RES ovarian, -22% (active).

Take `CN1CCN(c2cc(F)c(NC3=C(Cl)C(=O)c4ncccc4C3=O)c(F)c2)CC1`: the growth in the test with SR leukemia is -0.813% (active); in the test on RPMI-8226 leukemia, -20.7% (active); in the test on OVCAR-8 ovarian it was 1.95% (active); in the test with OVCAR-5 ovarian, -59.8% (active); in the test with OVCAR-4 ovarian, -99.2% (active); in the test on SK-OV-3 ovarian it was 82.7%. Moreover, the growth is -90.4% (active) in the test on IGROV1 ovarian, -98.2% (active) in the test on OVCAR-3 ovarian, -16.5% (active) in the test with HS 578T breast and 37.9% with NCI/ADR-RES ovarian.

Regarding `COc1cc(NCCCN(CC(C)C)CC(C)C)c2ncccc2c1`, the growth in the test with SR leukemia was 84.9%; with RPMI-8226 leukemia it was 78%; with OVCAR-8 ovarian, 94.5%; in the test on OVCAR-5 ovarian, 114%; with OVCAR-4 ovarian, 17.2%; in the test with SK-OV-3 ovarian, 90.1%. Further, the growth in the test with IGROV1 ovarian is 80.3%; with OVCAR-3 ovarian, 69.5%; in the test with HS 578T breast, 92.3%; in the test with NCI/ADR-RES ovarian it was 79.8%.

Consider `Cc1cc(Nc2cccc(C(F)(F)F)c2)n2c(nc3ccccc32)c1C#N`, for which the growth with SR leukemia was 31.6%; in the test on RPMI-8226 leukemia, 22.8%; in the test with OVCAR-8 ovarian, 43%; in the test on OVCAR-5 ovarian it was 78%; in the test with OVCAR-4 ovarian it was 34.6%; in the test with SK-OV-3 ovarian it was 46.4%. For the same compound, the growth in the test with IGROV1 ovarian was 57.6%; in the test with OVCAR-3 ovarian, 39.4%; with HS 578T breast, 68.5%; in the test with NCI/ADR-RES ovarian, 47.9%.

Consider `CNC(=O)NCC1OC(n2cnc3c(NC(=O)Nc4ccccc4)ncnc32)C(O[Si](C)(C)C(C)(C)C)C1O[Si](C)(C)C(C)(C)C` (stereo not given), for which the growth with SR leukemia was -22.1% (active); in the test with RPMI-8226 leukemia it was 20.2%; in the test on OVCAR-8 ovarian it was 32.9%; in the test on OVCAR-5 ovarian, 69.2%; in the test on OVCAR-4 ovarian, 29.6%; with SK-OV-3 ovarian, 77.5%. For the same compound, the growth is 52.5% in the test with IGROV1 ovarian, -28.7% (active) in the test with OVCAR-3 ovarian, 61% in the test on HS 578T breast and 31% with NCI/ADR-RES ovarian.

Regarding `C=CCn1c(SCC(=O)Nc2ccc(C(=O)/C=C/c3cc(OC)c(OC)c(OC)c3)cc2)nnc1-c1cc(-c2ccc(S(C)(=O)=O)cc2)nc2ccccc12`, the growth in the test on SR leukemia was 13.9%; with RPMI-8226 leukemia, -5.82% (active); in the test on OVCAR-8 ovarian it was 68.6%; with OVCAR-5 ovarian it was 112%; in the test with OVCAR-4 ovarian, 94.5%; in the test with SK-OV-3 ovarian, 127%. Besides, the growth was 72.8% in the test with IGROV1 ovarian, 85.9% in the test with OVCAR-3 ovarian, 95.3% with HS 578T breast and 91.3% with NCI/ADR-RES ovarian.

Regarding `COc1cc(/C=N/NC(=O)c2ccccc2Nc2cccc(C(F)(F)F)c2)ccc1O`, the growth with SR leukemia is -66.4% (active); with RPMI-8226 leukemia, 78.3%; with OVCAR-8 ovarian it was 93.9%; in the test with OVCAR-5 ovarian, 89.2%; with OVCAR-4 ovarian, 50%; in the test with SK-OV-3 ovarian it was 69.6%. For the same compound, the growth in the test with IGROV1 ovarian was 111%; in the test with OVCAR-3 ovarian, 80.6%; in the test on HS 578T breast, 106%; with NCI/ADR-RES ovarian, 75.4%.

With `CC(C)(C)CC(C)(C)Nc1c(-c2ccc(C(F)(F)F)cc2)nc2cnccn12`, the growth in the test on SR leukemia is 59.8%; in the test with RPMI-8226 leukemia, 62.9%; in the test with OVCAR-8 ovarian it was 89.2%; in the test on OVCAR-5 ovarian, 102%; with OVCAR-4 ovarian it was 79.4%; with SK-OV-3 ovarian it was 82.7%. The growth was 67.4% in the test with IGROV1 ovarian, 84.8% in the test on OVCAR-3 ovarian, 102% with HS 578T breast and 81.9% with NCI/ADR-RES ovarian.

Consider `COc1ccc2c(c1)OC13Oc4cc(OC)ccc4C=C1CCCC3=C2`, for which the growth in the test with SR leukemia was 4.94% (active); with RPMI-8226 leukemia it was -20.6% (active); with OVCAR-8 ovarian it was 47.7%; with OVCAR-5 ovarian, 47.2%; in the test with OVCAR-4 ovarian, 55.2%; in the test with SK-OV-3 ovarian, 60.1%. The growth in the test on IGROV1 ovarian was 41.4%; with OVCAR-3 ovarian, 5.62% (active); with HS 578T breast, 45%; in the test on NCI/ADR-RES ovarian it was 21.6%.

On to `CCOC(=O)N1CCc2c(sc3nc4nc[nH]n4c(=O)c23)C1`, for which the growth in the test with SR leukemia was 101%; in the test on RPMI-8226 leukemia it was 98.2%; in the test on OVCAR-8 ovarian it was 103%; in the test with OVCAR-5 ovarian it was 110%; with OVCAR-4 ovarian, 109%; in the test on SK-OV-3 ovarian, 96.7%. Further, the growth with IGROV1 ovarian is 91.4%; in the test on OVCAR-3 ovarian it was 105%; in the test on HS 578T breast, 95.8%; in the test with NCI/ADR-RES ovarian, 97%.

In the case of `O=C1Nc2ccccc2/C1=N/c1nc(-c2ccc(Cl)cc2)cs1`, the growth was 60.1% in the test with SR leukemia; 39.3% with RPMI-8226 leukemia; 54.6% in the test on OVCAR-8 ovarian; 98.9% in the test with OVCAR-5 ovarian; 67.7% in the test with OVCAR-4 ovarian; 57.8% in the test with SK-OV-3 ovarian. In addition, the growth is 66.7% with IGROV1 ovarian, 64.9% with OVCAR-3 ovarian, 71.6% with HS 578T breast and 88.9% in the test on NCI/ADR-RES ovarian.
